Experimental data as given in PubChem BioAssay (NCI).
The panel holds about 83,000 compounds, 20% with a hit somewhere; the sample as a whole holds those more often.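 48-hour exposure, single concentration, 96-well plates; percent growth endpoint where 0 means no net growth. Active: below 10.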 Activity calls are given as the source filed them.

Key:
Assay in all cases: NCI-60 one-dose screen, 48 h (100 = growth as untreated, 0 = no growth, -100 = all killed)
Settings in all cases: 10 µM unless noted
DU-145 prostate = test system: DU-145 prostate
K-562 leukemia = test system: K-562 leukemia
MALME-3M melanoma = test system: MALME-3M melanoma
MDA-MB-231 breast = test system: MDA-MB-231 breast
RXF 393 renal = test system: RXF 393 renal
SF-268 CNS = test system: SF-268 CNS
SF-295 CNS = test system: SF-295 CNS
SF-539 CNS = test system: SF-539 CNS
UACC-257 melanoma = test system: UACC-257 melanoma
M14 melanoma = test system: M14 melanoma
HCT-15 colon = test system: HCT-15 colon
HT29 colon = test system: HT29 colon
SNB-75 CNS = test system: SNB-75 CNS
SNB-19 CNS = test system: SNB-19 CNS
U251 CNS = test system: U251 CNS
PC-3 prostate = test system: PC-3 prostate
SK-MEL-5 melanoma = test system: SK-MEL-5 melanoma
UACC-62 melanoma = test system: UACC-62 melanoma
LOX IMVI melanoma = test system: LOX IMVI melanoma
SK-MEL-28 melanoma = test system: SK-MEL-28 melanoma

Measured: growth

NC(CSC(c1ccccc1)(c1ccccc1)c1ccc2c(c1)OCO2)C(=O)O (stereo not given)
inactive: MALME-3M melanoma 47.6% | MDA-MB-231 breast 19.8% | SF-268 CNS 38.8% | SF-539 CNS 13.4% | UACC-257 melanoma 32.6% | HCT-15 colon 25.4% | SNB-75 CNS 30.8% | SNB-19 CNS 37.7% | PC-3 prostate 18.7% | UACC-62 melanoma 25.4% | LOX IMVI melanoma 28.5% | SK-MEL-28 melanoma 47.4%
active: DU-145 prostate -26.3% | K-562 leukemia 8.25% | RXF 393 renal -5.81% | SF-295 CNS -27.6% | M14 melanoma -19.4% | HT29 colon -5.15% | U251 CNS -7.2% | SK-MEL-5 melanoma 8.31%

Nc1n[nH]c2ccc([C@@H]3Nc4cc5[nH]ncc5cc4[C@H]4C5CCC(C5)[C@@H]34)cc12 (stereo not given in full)
inactive: DU-145 prostate 21.2% | K-562 leukemia 10.6% | MALME-3M melanoma 46.9% | MDA-MB-231 breast 12.7% | SF-268 CNS 45.4% | SF-295 CNS 11.8% | UACC-257 melanoma 67.4% | HCT-15 colon 13.7% | SNB-19 CNS 20.4% | U251 CNS 19% | PC-3 prostate 25.1% | UACC-62 melanoma 33.8% | LOX IMVI melanoma 25.4% | SK-MEL-28 melanoma 60.1%
active: RXF 393 renal -2.95% | SF-539 CNS -11.3% | M14 melanoma -3.7% | HT29 colon 6.61% | SNB-75 CNS -9.87% | SK-MEL-5 melanoma 9.55%

COCC[C@H]1CCC/C=C/[C@@H]2C[C@H](O)C[C@H]2[C@H](O)/C=C/C(=O)O1
inactive: K-562 leukemia 10.4% | SF-268 CNS 12.6% | SF-539 CNS 28.3% | UACC-257 melanoma 16.7% | SNB-75 CNS 33.9% | SNB-19 CNS 30.2% | U251 CNS 15.5% | PC-3 prostate 20.5% | UACC-62 melanoma 21.7%
active: DU-145 prostate 6.25% | MALME-3M melanoma -24.4% | MDA-MB-231 breast -85.5% | RXF 393 renal -4.97% | SF-295 CNS -2.69% | M14 melanoma 9.75% | HCT-15 colon 9.76% | HT29 colon -13.8% | SK-MEL-5 melanoma -92% | LOX IMVI melanoma -62.3% | SK-MEL-28 melanoma 0.149%

O=C(CCCCCCCCC(=O)N/N=C\c1cc(Cl)ccc1O)N/N=C\c1cc(Cl)ccc1O
active: SK-MEL-5 melanoma -37.9% | UACC-62 melanoma 0.989%
inactive: DU-145 prostate 30.5% | K-562 leukemia 23.7% | MALME-3M melanoma 37.6% | MDA-MB-231 breast 37% | RXF 393 renal 46.7% | SF-268 CNS 28.3% | SF-295 CNS 21.9% | SF-539 CNS 15.6% | UACC-257 melanoma 23.6% | M14 melanoma 17.7% | HCT-15 colon 15.6% | HT29 colon 58.9% | SNB-75 CNS 55.6% | SNB-19 CNS 34.8% | U251 CNS 29.5% | PC-3 prostate 26.6% | LOX IMVI melanoma 14.1% | SK-MEL-28 melanoma 41.7%

Cc1nc2sc(C(=O)Nc3ccc(Cl)cc3)c(N)c2cc1C(O)c1ccccc1 (stereo not given)
active: K-562 leukemia 9.79%
inactive: DU-145 prostate 34.7% | MALME-3M melanoma 44.1% | MDA-MB-231 breast 52.2% | RXF 393 renal 47.3% | SF-268 CNS 54.2% | SF-295 CNS 44.5% | SF-539 CNS 37.7% | UACC-257 melanoma 46.1% | M14 melanoma 19.7% | HCT-15 colon 28.9% | HT29 colon 25% | SNB-75 CNS 26.5% | SNB-19 CNS 41.2% | U251 CNS 32.8% | PC-3 prostate 21.9% | SK-MEL-5 melanoma 30.4% | UACC-62 melanoma 17.7% | LOX IMVI melanoma 33.4% | SK-MEL-28 melanoma 57.5%

Cc1ccc(Nc2nc(-c3ccc(F)cc3)c(C#N)c(=O)n2C)cc1
inactive: DU-145 prostate 72.7% | K-562 leukemia 97.6% | MALME-3M melanoma 45.8% | MDA-MB-231 breast 23.4% | RXF 393 renal 50.2% | SF-268 CNS 66.5% | SF-295 CNS 79.1% | SF-539 CNS 64.8% | UACC-257 melanoma 74.5% | M14 melanoma 77.9% | HCT-15 colon 55% | HT29 colon 78.2% | SNB-75 CNS 30% | SNB-19 CNS 56.2% | U251 CNS 68.2% | PC-3 prostate 67.9% | SK-MEL-5 melanoma 77.2% | UACC-62 melanoma 51.8% | LOX IMVI melanoma 74.3% | SK-MEL-28 melanoma 74.1%

O=C(CCl)Nc1ccc2c(Nc3cc(O)ccc3Cl)ncnc2c1
active: DU-145 prostate -89.1% | K-562 leukemia -36% | MALME-3M melanoma -86.4% | MDA-MB-231 breast -84.5% | RXF 393 renal -88.6% | SF-268 CNS -56.1% | SF-295 CNS -77.1% | SF-539 CNS -94% | UACC-257 melanoma -11.5% | M14 melanoma -77.1% | HCT-15 colon -81.3% | HT29 colon -74.5% | SNB-75 CNS -96.7% | SNB-19 CNS -61.9% | U251 CNS -89.8% | PC-3 prostate -74.4% | SK-MEL-5 melanoma -88.4% | UACC-62 melanoma -68.7% | LOX IMVI melanoma -81.6% | SK-MEL-28 melanoma -66.4%

O=C(O)CCCc1cnc2c3sccc3nc(SCc3c(Cl)cccc3Cl)n12
inactive: DU-145 prostate 59.3% | K-562 leukemia 20.7% | MALME-3M melanoma 59.2% | MDA-MB-231 breast 69.6% | RXF 393 renal 54.6% | SF-268 CNS 50.3% | SF-295 CNS 27.2% | SF-539 CNS 41% | UACC-257 melanoma 53% | M14 melanoma 33% | HCT-15 colon 36.9% | HT29 colon 15.6% | SNB-75 CNS 16% | SNB-19 CNS 41% | U251 CNS 29.5% | PC-3 prostate 50.7% | SK-MEL-5 melanoma 52.9% | UACC-62 melanoma 21.2% | LOX IMVI melanoma 39.9% | SK-MEL-28 melanoma 75.3%

CCOC(=O)C/C(=N\Nc1cc(=O)[nH]c2ccc(Cl)cc12)C(=O)OCC
inactive: DU-145 prostate 106% | K-562 leukemia 43.9% | MALME-3M melanoma 95.8% | MDA-MB-231 breast 98.8% | RXF 393 renal 110% | SF-268 CNS 98.6% | SF-295 CNS 103% | SF-539 CNS 98.8% | UACC-257 melanoma 105% | M14 melanoma 95.5% | HCT-15 colon 105% | HT29 colon 109% | SNB-75 CNS 96.7% | SNB-19 CNS 94.9% | U251 CNS 107% | PC-3 prostate 88.3% | SK-MEL-5 melanoma 98.7% | UACC-62 melanoma 92.5% | LOX IMVI melanoma 95.7% | SK-MEL-28 melanoma 103%

O=c1oc2c(cnc3ccccc32)cc1-c1cccs1
inactive: DU-145 prostate 113% | K-562 leukemia 94.1% | MALME-3M melanoma 103% | MDA-MB-231 breast 107% | RXF 393 renal 112% | SF-268 CNS 100% | SF-295 CNS 105% | SF-539 CNS 105% | UACC-257 melanoma 108% | M14 melanoma 104% | HCT-15 colon 112% | HT29 colon 111% | SNB-75 CNS 92% | SNB-19 CNS 101% | U251 CNS 99.4% | PC-3 prostate 97.3% | SK-MEL-5 melanoma 101% | UACC-62 melanoma 101% | LOX IMVI melanoma 106% | SK-MEL-28 melanoma 115%

CCCCCCNc1nc(NCCCCCC)c2[nH]c(NCCCCCC)nc2n1
inactive: DU-145 prostate 84.6% | MALME-3M melanoma 60.8% | RXF 393 renal 81% | SF-268 CNS 52.5% | SF-295 CNS 70.3% | SF-539 CNS 82.6% | UACC-257 melanoma 104% | M14 melanoma 79.5% | HCT-15 colon 88.1% | HT29 colon 36.6% | SNB-19 CNS 89.8% | PC-3 prostate 18.7% | SK-MEL-5 melanoma 78.1% | UACC-62 melanoma 81.2% | SK-MEL-28 melanoma 98.2%
active: K-562 leukemia -19.2% | MDA-MB-231 breast -2.45% | SNB-75 CNS -8.09% | U251 CNS -32.8% | LOX IMVI melanoma 1.23%

C[C@@H]1O[C@@H](O[C@@H]2C[C@H](c3ccc4c(c3O)C(=O)C3=C(C4=O)[C@@]4(O)C(=O)C[C@](C)(O)C[C@@]4(O)C=C3)O[C@H](C)[C@H]2O)C[C@H](O)[C@@H]1O
inactive: DU-145 prostate 104% | K-562 leukemia 91.3% | MALME-3M melanoma 90.7% | MDA-MB-231 breast 102% | RXF 393 renal 106% | SF-268 CNS 91.1% | SF-295 CNS 108% | SF-539 CNS 101% | UACC-257 melanoma 101% | M14 melanoma 98.4% | HCT-15 colon 98.9% | HT29 colon 106% | SNB-75 CNS 86.8% | SNB-19 CNS 91.8% | U251 CNS 97.5% | PC-3 prostate 90.5% | SK-MEL-5 melanoma 100% | UACC-62 melanoma 94.2% | LOX IMVI melanoma 91% | SK-MEL-28 melanoma 113%

Fc1ccc(COc2ccc(Nc3ncnc4sc5c(c34)CCCC5)cc2)cc1
inactive: DU-145 prostate 96.8% | K-562 leukemia 103% | MALME-3M melanoma 109% | MDA-MB-231 breast 94.9% | RXF 393 renal 109% | SF-268 CNS 89.8% | SF-295 CNS 89.8% | SF-539 CNS 103% | UACC-257 melanoma 106% | M14 melanoma 104% | HCT-15 colon 92.6% | HT29 colon 77.8% | SNB-75 CNS 113% | SNB-19 CNS 100% | U251 CNS 90.8% | PC-3 prostate 72.2% | SK-MEL-5 melanoma 95.5% | UACC-62 melanoma 72.1% | LOX IMVI melanoma 99.5% | SK-MEL-28 melanoma 91.5%

COc1ccc2c(c1)c(-c1cc(-c3cn(C)c4ccc(OC)cc34)on1)cn2C
inactive: DU-145 prostate 114% | K-562 leukemia 98.5% | MALME-3M melanoma 106% | MDA-MB-231 breast 100% | RXF 393 renal 119% | SF-268 CNS 102% | SF-295 CNS 101% | SF-539 CNS 101% | UACC-257 melanoma 107% | M14 melanoma 90.1% | HCT-15 colon 98.6% | HT29 colon 97.3% | SNB-75 CNS 97.8% | SNB-19 CNS 94.5% | U251 CNS 93.7% | PC-3 prostate 87.9% | SK-MEL-5 melanoma 81.2% | UACC-62 melanoma 90.7% | LOX IMVI melanoma 81.8% | SK-MEL-28 melanoma 94.5%
